Test results from PubChem BioAssay AID588707 (Southern Research Specialized Biocontainment Screening …, 2011).
Records with an inconclusive call do not appear. Active and inactive are the calls of the source.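 Rule for the calls: active = viability below 80% at one or more tested concentrations, flagged as toxic; inconclusive = replicate runs disagree on whether the viability criterion is met; inactive = viability at or above 80% at every dose.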

Assay: viability reduction of Vero E6 cells – cell-based, M17 leucyl aminopeptidase campaign, cytotoxicity control for P. falciparum PFM17LAP inhibitor project, dose response (AID 588707)
Conditions: CellTiter-Glo luminescence, 72 h; series mostly up to 50 µM

Row | Compound | outcome
1 | O=C(CSc1nc(O)cc(=O)[nH]1)Nc1ccccc1 | inactive
2 | COc1cc(NC(=O)CSc2ccccc2)c(C(=O)O)cc1OC | inactive
3 | COC(=O)c1cc(OC)c(OC)cc1NC(=O)c1sc2nc(C)ccc2c1N | inactive
4 | COC(=O)c1ccccc1NC(=O)c1ccc2c(Cl)c3c(nc2c1)CCC3 | inactive
5 | Cc1cc(SCC(=O)Nc2ccccc2C(=O)O)nc2ccccc12 | inactive
6 | O=C(O)c1ccccc1C(=O)Nc1nc2c(s1)CCCC2 | inactive
7 | N[C@@H](Cc1c[nH]c2ccccc12)C(=O)NO | inactive
8 | COC(=O)c1c(NC(=O)C2CCCCC2C(=O)O)sc2c1CCC(c1ccccc1)C2 (configuration not stated) | inactive
9 | O=C(CSc1nccc(=O)[nH]1)Nc1ccc(Oc2ccccc2)cc1 | inactive
10 | CC(C)C[C@H](N)C(=O)NO | inactive
11 | O=C(Nc1ccc(Cl)cc1)Nc1ccccc1C(=O)O | inactive
12 | CC1=C(C)CC(C(=O)Nc2nc(-c3cc(C)ccc3C)c(C)s2)C(C(=O)O)C1 (configuration not stated) | inactive
13 | O=C1OCCC1Sc1nnc(NC2CCCCC2)s1 (configuration not stated) | inactive
14 | O=C(CSc1nccc(=O)[nH]1)Nc1ccc(N2CCOCC2)cc1 | inactive
15 | COC(=O)c1c(NC(=O)c2ccccc2C(=O)O)sc2c1CCCC2 | inactive
16 | COc1ccc(-c2nnc(NC(=O)C3CC(C)=C(C)CC3C(=O)O)s2)cc1 (configuration not stated) | inactive
17 | Cc1ccc(NC(=O)CSc2nc(O)cc(=O)n2Cc2ccccc2)cc1 | inactive
18 | COC(=O)c1ccccc1NC(=O)c1cc2cc3ccc(C)cc3nc2s1 | inactive
19 | Cc1cc(=O)[nH]c(SCC(=O)Nc2ccccc2)n1 | inactive
20 | O=C(CSc1ccccc1)Nc1cccc2c1C(=O)NC2=O | inactive
21 | COC(=O)c1c(NC(=O)C2CC=CCC2C(=O)O)sc(C)c1-c1ccc(C)cc1 (configuration not stated) | inactive
22 | NC(N)=NCCC[C@H](N)C(=O)NO | inactive
